The text below walks through data of PubChem BioAssay (EPA / NIEHS).

The term AC50 denotes the concentration at which the activity in the assay is half-maximal.

SMILES strings stand for the structures. Several values for one entry are separate records, joined by “and”; a condition that tells them apart may be missing. Identical values can stand only once. Inconclusive results are not listed. Where a structure was tested more than once in an assay, its records may differ in their call. Activity calls are given as the source filed them. Rule for the calls, unless noted: active = hit-call score of the fitted dose curve at least 0.9, where 1 is the maximum; inactive = score below 0.9.

The target in assay [1] is Bile acid receptor (Homo sapiens) (UniProt Q96RI1). As to the kind of experiment: ATG_FXR_TRANS: Attagene TRANS-FACTORIAL HepG2 Assay for Farnesoid X Receptor (FXR) (AID 2282979; active = hit-call score of the fitted dose curve at least 0.9, where 1 is the maximum;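 note: hits raise reporter mRNA above DMSO so AC50 marks FXR activation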). The conditions noted are these: HepG2 Attagene TRANS FXR-GAL4 reporter transcription. The procedure, abridged:
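HepG2 cells transiently transfected with reporter constructs in which a chimeric FXR-GAL4 protein drives a GAL4-UAS reporter; 24 h compound exposure. Reporter mRNA measured by RT-PCR, FAM labelling, HpaI digestion and capillary electrophoresis; gain-of-signal versus DMSO.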

In assay [2] the target is Oxysterols receptor LXR-beta (Homo sapiens) (UniProt P55055). As to the kind of experiment: ATG_LXRb_TRANS: Attagene TRANS-FACTORIAL HepG2 Assay for human Liver X Receptor beta (LXRb) (AID 2282981; active = hit-call score of the fitted dose curve at least 0.9, where 1 is the maximum). The conditions noted are these: HepG2 Attagene TRANS GAL4-LXRb reporter, mRNA. In a few lines: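 Liver-derived HepG2 cells transfected with Gal4-responsive reporters were dosed for 24 h. Activation was scored as rise in reporter mRNA, by RT-PCR and capillary electrophoresis, above DMSO baseline.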

The nature of assay [3]: ATG_M_06_TRANS: Attagene TRANS-FACTORIAL HepG2 Assay for M06 Transcription Factor (Internal Marker) (AID 2282983; active = hit-call score of the fitted dose curve at least 0.9, where 1 is the maximum;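 note: reporter transcript level by RT-PCR then capillary electrophoresis fluorescence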). The settings on record: HepG2 Attagene TRANS M06 internal marker reporter. In a few lines: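 In this multiplexed HepG2 system, compounds are incubated 24 h with cells carrying GAL4-UAS reporter units. Reporter RNA is amplified and resolved by capillary electrophoresis, and induction is scored against DMSO.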

Assay [4] in a line: ATG_M_32_TRANS: Attagene TRANS-FACTORIAL HepG2 Assay for M32 Transcription Factor (Internal Marker) (AID 2282984; active = hit-call score of the fitted dose curve at least 0.9, where 1 is the maximum;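 note: transcript level of a background control reporter unit measured by RT-PCR and capillary electrophoresis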). The conditions noted are these: HepG2 Attagene TRANS M32 internal marker reporter. The procedure, abridged: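 Fluorescence-detected mRNA induction, HepG2 liver cells, 24 h after dosing. Multiple GAL4-UAS reporter units introduced by transient transfection; background-control endpoint analysed for gain of signal against DMSO.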

The target of assay [5] is Transcriptional activator Myb (Homo sapiens) (UniProt P10242). As to the kind of experiment: ATG_Myb_CIS: Attagene CIS-FACTORIAL HepG2 Assay for human Myeloblastosis (Myb) Proto-Oncogene Transcription Factor (AID 2282986). The conditions noted are these: HepG2 Attagene CIS-FACTORIAL Myb reporter transcription; actives raise or lower the signal. In a few lines:
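Fluorescence signals from capillary electrophoresis of RT-PCR-amplified reporter cDNA give the read-out. Cells: HepG2 transfected with multiple cis-regulated reporter units. Exposure lasts 24 hours; DMSO defines baseline for gain or loss of signal.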

The target in assay [6] is Nuclear respiratory factor 1 (Homo sapiens) (UniProt Q16656). As to the kind of experiment: ATG_NRF1_CIS: Attagene CIS-FACTORIAL HepG2 Assay for human Nuclear Respiratory Factor 1 (NRF1) Orphan Gene (AID 2282987). The conditions noted are these: HepG2 NRF1 cis-element reporter, Attagene multiplex; actives raise or lower the signal. The procedure, abridged:
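Transcriptional reporter readout, one component of a 52-endpoint multiplexed HepG2 panel. Exposure 24 h; mRNA detected via RT-PCR and fluorescent capillary electrophoresis; fitting in both directions against DMSO.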

The target of assay [7] is Myc proto-oncogene protein (Homo sapiens) (UniProt P01106). As to the kind of experiment: ATG_Myc_CIS: Attagene CIS-FACTORIAL HepG2 Assay for human Myelocytomatosis (Myc) Proto-Oncogene Transcription Factor (AID 2282990). The settings on record: HepG2, Attagene cis-reporter transcription factor activity; actives raise or lower the signal. In a few lines:
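DMSO-normalised, bidirectionally fitted reporter mRNA signal. HepG2 cells transfected with cis reporter constructs, treated 24 h; transcripts detected by RT-PCR, 6-FAM primer extension and CE.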

Assay [8] is described as follows: ATG_NF_kB_CIS: Attagene CIS-FACTORIAL HepG2 Assay for human Nuclear Factor Kappa B (NF-kB) (AID 2282991). The conditions noted are these: HepG2 Attagene cis-factorial NF-kB reporter mRNA; actives raise or lower the signal. In a few lines: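 HepG2, transient multi-reporter transfection, cis promoter elements (endogenous TFs). 24 h exposure. Total RNA → RT → PCR → 6-FAM label → HpaI → CE. Gain/loss vs DMSO.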

Assay [9] is described as follows: ATG_NRF2_ARE_CIS: Attagene CIS-FACTORIAL HepG2 Assay for human Nuclear Factor Erythroid 2 Related Factor 2 (NFR2) response to Antioxidant Response Elements (ARE) (AID 2282992).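 For AC50: reporter mRNA level measured by RT-PCR and capillary electrophoresis fluorescence.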 The conditions noted are these: HepG2 Attagene ARE/NRF2 reporter, transcription factor activity; actives raise or lower the signal. The procedure, abridged: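 Fluorescence intensity of reporter-specific cDNA fragments, separated by capillary electrophoresis, reflects mRNA induction in transfected HepG2 cells at 24 h. Activity is fitted bidirectionally, DMSO serving as baseline.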

Assay [10] is described as follows: ATG_Oct_MLP_CIS: Attagene CIS-FACTORIAL HepG2 Assay for human Octamer-Binding Transcription Factor (Oct) (AID 2282993). The settings on record: HepG2 Attagene cis-factorial Oct reporter, mRNA; actives raise or lower the signal. The procedure, abridged: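 Using HepG2 cells bearing transfected cis-reporter constructs, mRNA induction was read after 24 h by fluorescent RT-PCR and capillary electrophoresis, with DMSO defining baseline for gain- or loss-of-signal fits.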

The target of assay [11] is Cellular tumor antigen p53 (Homo sapiens) (UniProt P04637). As to the kind of experiment: ATG_p53_CIS: Attagene CIS-FACTORIAL HepG2 Assay for human p53 Transcription Factor (AID 2282994). The settings on record: HepG2 p53 cis-element reporter, Attagene mRNA; actives raise or lower the signal. The procedure, abridged: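 Transiently transfected HepG2 (multiple cis reporter transcription units); exposure 24 h; reporter RNA via RT-PCR, 6-FAM extension, 2 h HpaI digest at 37 C, CE detection; DMSO baseline.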

Assay [12] in a line: BSK_3C_TissueFactor: BioMAP Diversity Plus: 3C Assay for Tissue Factor Biomarker Activity (AID 2282997). The settings on record: BioMAP 3C HUVEC, tissue factor biomarker readout; actives raise or lower the signal. In a few lines:
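Readout: Tissue Factor ELISA. Cells: human primary umbilical vein endothelium. Time: 24 h after dosing. Analysis: bidirectional fit, DMSO baseline.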

Assay [13] is described as follows: BSK_3C_VCAM1: BioMAP Diversity Plus: 3C Assay for Vascular cell adhesion molecule 1 (VCAM1) Biomarker Activity (AID 2282999). The conditions noted are these: BioMAP 3C HUVEC, VCAM1 ELISA, cytokine-stimulated; actives raise or lower the signal. The procedure, abridged: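 Vascular primary endothelium (human umbilical vein) was exposed to chemicals and assayed 24 h later. VCAM-1 levels came from ELISA, with DMSO serving as baseline for bidirectional fitting.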
In general terms: In an ELISA, binding on a coated surface is turned into a signal by an enzyme label.

Assay [14] can be described thus: BSK_4H_Eotaxin3: BioMAP Diversity Plus: 4H Assay for Eotaxin 3 Biomarker Activity (AID 2283000).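 For outcome: CCL26 protein level quantified by ELISA in parallel with SRB cytotoxicity check.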 The conditions noted are these: primary human endothelial cells (HUVEC); actives raise or lower the signal. In a few lines: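 HUVEC, 24 h post-dose, ELISA for Eotaxin-3/CCL26. Gain or loss of signal fitted bidirectionally vs DMSO baseline.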
For assay [15], the target named is human Peroxisome Proliferator-activated Receptor alpha (PPARa), PPARA (gene 5465) (UniProt Q07869). As to the kind of experiment: ATG_PPARa_TRANS: Attagene TRANS-FACTORIAL HepG2 Assay for human Peroxisome Proliferator-activated Receptor alpha (PPARa) (AID 2283001; active = hit-call score of the fitted dose curve at least 0.9, where 1 is the maximum;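 for AC50: potency for gain of reporter signal over DMSO so agonist or activator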). In a few lines:
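Exposure: 24 h, transiently transfected HepG2 cells. Endpoint: GAL4-UAS reporter mRNA, RT-PCR with capillary electrophoresis fluorescence. Baseline: DMSO; increases fitted.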

In assay [16] the target is Hepatocyte nuclear factor 4-alpha (Homo sapiens) (UniProt P41235). As to the kind of experiment: ATG_HNF4a_TRANS: Attagene TRANS-FACTORIAL HepG2 Assay for human Hepatocyte Nuclear Factor 4 alpha (HNF4a) (AID 2282982; active = hit-call score of the fitted dose curve at least 0.9, where 1 is the maximum). The settings on record: HepG2 HNF4a transactivation reporter, mRNA readout. The procedure, abridged:
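Using HepG2 liver cells transfected with GAL4-UAS reporter units, chemical-induced mRNA increases were assessed after 24 hours. Fluorescent RT-PCR fragments were separated by capillary electrophoresis and compared with DMSO negative controls.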

The target in assay [17] is Nuclear receptor subfamily 4 group A member 2 (Homo sapiens) (UniProt P43354). As to the kind of experiment: ATG_NURR1_TRANS: Attagene TRANS-FACTORIAL HepG2 Assay for human Nuclear Receptor Related Protein 1 (NURR1) (AID 2282985; active = hit-call score of the fitted dose curve at least 0.9, where 1 is the maximum). The settings on record: HepG2 Attagene TRANS reporter, mRNA readout. In a few lines:
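Chimeric NR-Gal4 proteins were expressed in human HepG2 cells bearing GAL4-UAS reporter units, and induced reporter mRNA was quantified 24 h post-dosing by RT-PCR and capillary electrophoresis.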

Assay [18] in a line: BSK_3C_uPAR: BioMAP Diversity Plus: 3C Assay for Urokinase-type plasminogen activator receptor (uPAR) Biomarker Activity (AID 2282998). The conditions noted are these: BioMAP 3C HUVEC, uPAR biomarker ELISA; actives raise or lower the signal. The procedure, abridged: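 In this endothelial cell-based assay, human umbilical vein primary cells were treated with chemicals and harvested at 24 h. uPAR was quantified using ELISA, with gains or losses fitted relative to DMSO controls.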

Assay [19] is described as follows: ATG_NFI_CIS: Attagene CIS-FACTORIAL HepG2 Assay for human Nuclear Factor I (NFI) (AID 2282989). The settings on record: HepG2 cis-regulatory reporter, NFI response element transcription; actives raise or lower the signal. The procedure, abridged: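 Transfected HepG2 liver cells, exposed 24 h, supplied total RNA for oligo(dT) reverse transcription and reporter-specific PCR. Labelled, HpaI-cut fragments were sized by capillary electrophoresis; DMSO set the baseline for bidirectional fitting.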

Chain of Cellular tumor antigen p53 (Homo sapiens) (P04637 whole entry, looked up): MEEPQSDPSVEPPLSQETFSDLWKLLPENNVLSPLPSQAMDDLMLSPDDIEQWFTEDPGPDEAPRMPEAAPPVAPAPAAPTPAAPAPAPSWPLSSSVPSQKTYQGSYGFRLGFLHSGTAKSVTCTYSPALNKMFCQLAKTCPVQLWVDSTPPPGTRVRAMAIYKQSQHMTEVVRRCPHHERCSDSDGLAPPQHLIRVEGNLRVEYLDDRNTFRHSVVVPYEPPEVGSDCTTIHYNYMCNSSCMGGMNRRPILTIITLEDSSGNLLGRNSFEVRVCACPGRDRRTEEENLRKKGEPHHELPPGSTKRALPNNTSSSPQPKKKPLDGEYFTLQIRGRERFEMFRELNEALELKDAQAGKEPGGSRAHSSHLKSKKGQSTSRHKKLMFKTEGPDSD
Chain of Hepatocyte nuclear factor 4-alpha (Homo sapiens) (P41235 whole entry, looked up, the tested form may be a part): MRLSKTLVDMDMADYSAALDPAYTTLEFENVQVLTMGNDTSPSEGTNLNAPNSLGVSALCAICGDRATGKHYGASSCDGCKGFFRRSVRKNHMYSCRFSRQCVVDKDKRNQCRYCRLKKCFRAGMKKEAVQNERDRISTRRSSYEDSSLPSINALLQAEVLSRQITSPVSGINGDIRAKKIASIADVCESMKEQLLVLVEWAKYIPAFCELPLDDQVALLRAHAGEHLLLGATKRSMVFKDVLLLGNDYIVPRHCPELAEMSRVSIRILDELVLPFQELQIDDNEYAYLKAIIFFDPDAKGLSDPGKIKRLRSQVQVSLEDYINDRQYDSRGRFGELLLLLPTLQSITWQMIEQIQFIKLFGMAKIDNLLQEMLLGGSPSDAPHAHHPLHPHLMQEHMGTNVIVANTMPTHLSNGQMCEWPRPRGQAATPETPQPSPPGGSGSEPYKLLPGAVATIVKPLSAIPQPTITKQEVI
Chain of Nuclear respiratory factor 1 (Homo sapiens) (Q16656 whole entry, looked up): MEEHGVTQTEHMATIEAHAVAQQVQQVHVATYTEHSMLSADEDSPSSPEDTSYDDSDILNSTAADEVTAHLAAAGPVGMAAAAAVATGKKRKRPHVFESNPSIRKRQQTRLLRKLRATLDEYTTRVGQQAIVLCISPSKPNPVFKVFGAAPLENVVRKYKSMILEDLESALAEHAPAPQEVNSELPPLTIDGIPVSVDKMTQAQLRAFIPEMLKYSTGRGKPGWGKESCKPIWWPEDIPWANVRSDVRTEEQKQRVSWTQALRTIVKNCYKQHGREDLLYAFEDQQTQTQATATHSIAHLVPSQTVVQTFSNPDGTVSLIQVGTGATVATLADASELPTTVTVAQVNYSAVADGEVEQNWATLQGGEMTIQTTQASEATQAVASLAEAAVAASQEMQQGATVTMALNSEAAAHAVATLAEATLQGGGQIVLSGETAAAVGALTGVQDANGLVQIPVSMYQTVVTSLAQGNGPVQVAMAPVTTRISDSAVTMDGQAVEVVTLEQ
Chain of Oxysterols receptor LXR-beta (Homo sapiens) (P55055 whole entry, looked up, the tested form may be a part): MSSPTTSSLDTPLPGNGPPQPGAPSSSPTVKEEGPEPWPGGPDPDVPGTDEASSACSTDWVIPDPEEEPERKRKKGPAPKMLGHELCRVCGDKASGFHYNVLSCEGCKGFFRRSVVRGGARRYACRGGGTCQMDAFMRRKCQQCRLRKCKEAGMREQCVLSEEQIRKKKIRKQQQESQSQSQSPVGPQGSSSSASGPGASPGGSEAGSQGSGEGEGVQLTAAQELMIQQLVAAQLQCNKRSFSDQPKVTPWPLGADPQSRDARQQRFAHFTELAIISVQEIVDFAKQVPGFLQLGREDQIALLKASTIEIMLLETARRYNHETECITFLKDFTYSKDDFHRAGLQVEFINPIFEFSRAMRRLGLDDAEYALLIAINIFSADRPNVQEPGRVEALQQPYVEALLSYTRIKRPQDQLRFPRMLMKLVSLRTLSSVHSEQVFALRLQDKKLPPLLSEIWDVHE
Chain of Transcriptional activator Myb (Homo sapiens) (P10242 whole entry, looked up): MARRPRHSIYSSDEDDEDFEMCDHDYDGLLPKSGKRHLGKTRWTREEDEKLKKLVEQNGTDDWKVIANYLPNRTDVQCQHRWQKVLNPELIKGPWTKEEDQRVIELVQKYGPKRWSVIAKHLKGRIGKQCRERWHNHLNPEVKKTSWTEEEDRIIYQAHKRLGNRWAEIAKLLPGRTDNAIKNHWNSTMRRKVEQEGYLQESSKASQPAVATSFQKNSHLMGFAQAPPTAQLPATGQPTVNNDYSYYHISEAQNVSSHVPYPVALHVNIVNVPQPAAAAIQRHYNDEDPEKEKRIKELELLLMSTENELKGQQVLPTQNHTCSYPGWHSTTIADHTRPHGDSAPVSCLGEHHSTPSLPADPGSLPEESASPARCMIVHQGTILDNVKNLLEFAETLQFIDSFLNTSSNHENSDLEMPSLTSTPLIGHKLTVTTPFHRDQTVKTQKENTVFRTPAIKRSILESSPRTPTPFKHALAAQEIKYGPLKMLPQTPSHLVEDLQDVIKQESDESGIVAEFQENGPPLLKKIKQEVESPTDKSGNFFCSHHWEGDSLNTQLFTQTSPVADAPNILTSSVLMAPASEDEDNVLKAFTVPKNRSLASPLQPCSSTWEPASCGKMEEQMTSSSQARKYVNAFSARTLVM
Chain of Bile acid receptor (Homo sapiens) (Q96RI1 whole entry, looked up, the tested form may be a part): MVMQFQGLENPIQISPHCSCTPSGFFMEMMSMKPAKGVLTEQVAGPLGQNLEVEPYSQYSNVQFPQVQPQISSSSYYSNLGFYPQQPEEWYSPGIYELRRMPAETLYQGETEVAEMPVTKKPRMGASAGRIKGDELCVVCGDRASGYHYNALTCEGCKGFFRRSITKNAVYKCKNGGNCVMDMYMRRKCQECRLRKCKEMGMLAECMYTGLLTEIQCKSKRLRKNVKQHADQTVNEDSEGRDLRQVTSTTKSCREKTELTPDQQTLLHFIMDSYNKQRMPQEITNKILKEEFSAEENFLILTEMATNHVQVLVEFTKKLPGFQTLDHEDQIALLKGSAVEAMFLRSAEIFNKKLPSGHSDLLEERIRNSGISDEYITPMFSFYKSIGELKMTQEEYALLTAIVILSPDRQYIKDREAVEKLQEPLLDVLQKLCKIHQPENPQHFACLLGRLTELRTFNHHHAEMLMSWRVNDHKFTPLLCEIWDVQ
Chain of Myc proto-oncogene protein (Homo sapiens) (P01106 whole entry, looked up): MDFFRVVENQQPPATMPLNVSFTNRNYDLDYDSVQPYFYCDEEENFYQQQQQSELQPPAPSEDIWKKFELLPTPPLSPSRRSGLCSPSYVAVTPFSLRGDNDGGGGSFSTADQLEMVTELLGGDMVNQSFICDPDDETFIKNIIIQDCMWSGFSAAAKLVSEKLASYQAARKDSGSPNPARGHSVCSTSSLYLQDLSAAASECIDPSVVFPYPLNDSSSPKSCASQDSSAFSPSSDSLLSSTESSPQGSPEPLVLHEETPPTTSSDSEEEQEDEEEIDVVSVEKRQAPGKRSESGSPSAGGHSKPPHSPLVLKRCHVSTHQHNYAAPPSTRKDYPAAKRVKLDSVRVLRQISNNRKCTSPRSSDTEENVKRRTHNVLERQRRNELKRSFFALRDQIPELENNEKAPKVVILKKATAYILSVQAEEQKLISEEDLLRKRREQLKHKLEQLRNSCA
Chain of human Peroxisome Proliferator-activated Receptor alpha (PPARa), PPARA (gene 5465) (Q07869 whole entry, looked up, the tested form may be a part): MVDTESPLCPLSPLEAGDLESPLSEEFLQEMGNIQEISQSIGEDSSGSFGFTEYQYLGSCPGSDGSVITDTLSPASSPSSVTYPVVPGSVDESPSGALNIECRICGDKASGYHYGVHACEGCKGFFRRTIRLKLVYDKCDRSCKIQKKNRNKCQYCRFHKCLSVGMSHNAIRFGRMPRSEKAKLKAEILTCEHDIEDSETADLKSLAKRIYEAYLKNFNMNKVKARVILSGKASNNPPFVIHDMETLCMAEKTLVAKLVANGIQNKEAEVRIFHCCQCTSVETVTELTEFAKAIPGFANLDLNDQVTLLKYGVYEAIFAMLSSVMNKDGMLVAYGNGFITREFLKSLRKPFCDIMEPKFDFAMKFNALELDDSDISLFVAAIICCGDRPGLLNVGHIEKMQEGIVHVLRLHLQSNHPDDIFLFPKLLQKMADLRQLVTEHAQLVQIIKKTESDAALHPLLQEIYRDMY
Chain of Nuclear receptor subfamily 4 group A member 2 (Homo sapiens) (P43354 whole entry, looked up, the tested form may be a part): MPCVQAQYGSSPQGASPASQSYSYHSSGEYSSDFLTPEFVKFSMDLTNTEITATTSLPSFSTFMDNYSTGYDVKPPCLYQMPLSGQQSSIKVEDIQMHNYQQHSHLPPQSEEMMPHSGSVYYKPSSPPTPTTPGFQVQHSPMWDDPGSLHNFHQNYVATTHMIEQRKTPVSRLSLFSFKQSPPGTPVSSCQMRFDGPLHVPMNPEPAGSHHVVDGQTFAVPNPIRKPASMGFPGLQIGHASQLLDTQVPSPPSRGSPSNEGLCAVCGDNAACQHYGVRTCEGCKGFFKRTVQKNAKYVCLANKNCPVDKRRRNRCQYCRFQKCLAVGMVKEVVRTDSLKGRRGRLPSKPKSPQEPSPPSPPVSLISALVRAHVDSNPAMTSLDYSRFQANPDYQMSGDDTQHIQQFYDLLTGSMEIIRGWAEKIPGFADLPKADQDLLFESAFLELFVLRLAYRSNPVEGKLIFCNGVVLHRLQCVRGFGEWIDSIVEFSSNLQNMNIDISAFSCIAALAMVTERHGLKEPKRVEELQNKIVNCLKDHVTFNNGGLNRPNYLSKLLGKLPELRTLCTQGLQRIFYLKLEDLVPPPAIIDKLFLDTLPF

Turning to `CN(C)C=O`, the compound was called inactive in [1], in assay [2], in assay [3], in assay [4], in assay [5] and in assay [6]. The result in [7], in assay [8], in assay [9], in [10], in assay [11] and in [12] was inactive. Besides, the result in assay [13], in [14] and in assay [15] was inactive.

As to `CC(C)(C)c1ccc(O)c(C(C)(C)C)c1`, the compound was called inactive in assay [1], in assay [16], in [3], in assay [6], in assay [7] and in assay [8]. The result in [9], in [10] and in assay [11] was inactive. For the same compound, the half-maximal activity concentration (AC50) is 5.32 µM (active) in assay [2], 8.52 µM (active) in assay [12], 12.4 µM (active) in [13] and 12.1 µM (active) in [14].

`CCN(CC)CCNc1ccc(CNC=O)c2sc3ccc(OC)cc3c(=O)c12`: the half-maximal activity concentration (AC50) is 2.44 µM (active) in [1]; 1.57 µM (active) in assay [2]; 0.771 µM (active) in [17]; 1.04 µM (active) in [6]; 0.508 µM (active) in assay [7]; 73.5 nM (active) in [9]. For the same compound, the AC50 is 0.842 µM (active) in assay [10]; 0.117 µM (active) in assay [11]; 31.2 µM (active) in [12]; 12.3 µM (active) in assay [18]; 26.8 µM (active) in assay [13]; 29.2 µM (active) in assay [14]. For the same compound, in assay [15], the concentration at half-maximal activity (AC50) is 0.878 µM (active). Also, the result in assay [16], in [3] and in [4] was inactive.

Take `CC[C@H](c1ccc(O)cc1)[C@@H](CC)c1ccc(O)cc1`: the compound was classed as inactive in [1], in assay [2], in assay [16], in assay [3], in assay [4] and in [5]. Also, the result in assay [6], in [19], in [7], in assay [8], in assay [10] and in [11] was inactive. For the same compound, the AC50 is 6.58 µM (active) [middle of 4 runs] in assay [9]; 17.5 µM (active) in assay [11]; 32.5 µM (active) in [12]; 21.7 µM (active) in assay [18]; 34.2 µM (active) in assay [13]; 27.6 µM (active) in [14].

Turning to `c1ccc2c(c1)ccc1ccccc12`, the compound was called inactive in assay [1], in [2], in assay [3], in assay [4], in assay [6] and in [19]. Further, the call in assay [7], in assay [8], in assay [9], in assay [10], in assay [11] and in assay [13] was inactive. Further, the result in assay [14] was inactive. Besides, the half-maximal activity concentration (AC50) in assay [12] was 3.97 µM (active).

With `CCCCCCCCCCCCc1ccccc1S(=O)(=O)O`, the compound was classed as inactive in [1], in assay [2], in assay [4], in [5], in assay [6] and in assay [19]. In addition, the compound was classed as inactive in [7], in assay [8], in assay [9], in [10], in [11] and in [12]. Moreover, the outcome in assay [18], in assay [13], in assay [14] and in assay [15] was inactive.

On to `CCCCCCCCCCCCCC[N+](C)(C)C`, for which the outcome in assay [1], in [3], in [4], in assay [5], in assay [6] and in assay [19] was inactive. Moreover, the compound was classed as inactive in [7], in assay [8], in assay [10], in assay [11] and in [15]. The AC50 in assay [16] was 43.7 µM (active) and 40.9 µM (active); in assay [9], 5 µM (active) and 6.55 µM (active); in assay [10], 11.1 µM (active); in assay [12] it was 5.43 µM (active); in assay [18], 1.25 µM (active); in assay [13] it was 4.71 µM (active). Further, in assay [14], the concentration at half-maximal activity (AC50) was 2.93 µM (active).
